This note sets out measurements from article PMC7862700, “An all-to-all approach to the identification of sequence-specific readers for epigenetic DNA modifications on cytosine”.

Holding throughout (experiment): DAPPL (digital affinity profiling via proximity ligation, sequencing); 10 mM Tris-HCl pH 7.5, 50 mM NaCl, 1 mM DTT, 4% glycerol, room temperature, 30 min; GST-TFs on glutathione beads, 16-mer random dsDNA library, 0.1% formaldehyde crosslink after washing; high values mean tight binding
Holding throughout (conditions): protein: recombinant; tags: N-terminal GST; dsDNA, one strand shown

For one test, the target named is T1, ERF (Homo sapiens, UniProt P50548 1-548).
T1 sequence: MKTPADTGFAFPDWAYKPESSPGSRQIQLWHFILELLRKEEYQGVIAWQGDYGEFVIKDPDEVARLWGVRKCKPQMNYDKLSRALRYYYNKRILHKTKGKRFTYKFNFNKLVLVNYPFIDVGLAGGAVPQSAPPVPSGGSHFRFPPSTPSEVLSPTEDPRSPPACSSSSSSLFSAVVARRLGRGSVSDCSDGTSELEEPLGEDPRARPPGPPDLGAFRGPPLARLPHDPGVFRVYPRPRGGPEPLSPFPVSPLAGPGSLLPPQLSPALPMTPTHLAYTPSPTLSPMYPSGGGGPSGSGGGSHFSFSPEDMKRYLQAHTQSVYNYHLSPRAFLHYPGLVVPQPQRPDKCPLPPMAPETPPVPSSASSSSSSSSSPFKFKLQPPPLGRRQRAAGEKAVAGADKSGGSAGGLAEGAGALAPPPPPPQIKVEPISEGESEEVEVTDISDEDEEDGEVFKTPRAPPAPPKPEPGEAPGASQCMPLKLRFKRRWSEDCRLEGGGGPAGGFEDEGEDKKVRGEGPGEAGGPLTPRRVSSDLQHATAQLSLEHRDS
The method, boiled down: (§1)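 Sequencing on an Illumina NextSeq500 followed washing, crosslinking with 0.1% formaldehyde, proximity ligation (BsaI/T4 ligase, 1 h, 37 °C) and PCR amplification of pools that had been incubated for 30 min at room temperature with 200 nmole of a random double-stranded 16-mer DNA library in Tris/NaCl/DTT/glycerol buffer. Each pool held DNA-barcoded human transcription factors, expressed in yeast as GST fusions and captured on glutathione beads, plus a tag-only sample. Binding signal is a hexamer's read frequency for a factor divided by its frequency in the tag-only sample.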

The next test has as its target T2, ETV3L (Homo sapiens, UniProt Q6ZN32 1-361).
T2 sequence: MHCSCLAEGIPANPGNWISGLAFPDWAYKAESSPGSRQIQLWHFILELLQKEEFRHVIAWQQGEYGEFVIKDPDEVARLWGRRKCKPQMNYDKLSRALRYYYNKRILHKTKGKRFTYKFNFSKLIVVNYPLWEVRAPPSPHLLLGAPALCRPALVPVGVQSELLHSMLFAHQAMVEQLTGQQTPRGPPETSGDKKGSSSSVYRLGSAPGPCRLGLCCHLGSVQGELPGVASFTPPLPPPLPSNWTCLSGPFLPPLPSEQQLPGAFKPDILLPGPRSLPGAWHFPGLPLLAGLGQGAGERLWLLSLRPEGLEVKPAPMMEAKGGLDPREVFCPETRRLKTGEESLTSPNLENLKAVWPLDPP
The method, boiled down: as §1

The target in the next test is T3, ETS2 (Homo sapiens, UniProt P15036 1-469).
T3 sequence: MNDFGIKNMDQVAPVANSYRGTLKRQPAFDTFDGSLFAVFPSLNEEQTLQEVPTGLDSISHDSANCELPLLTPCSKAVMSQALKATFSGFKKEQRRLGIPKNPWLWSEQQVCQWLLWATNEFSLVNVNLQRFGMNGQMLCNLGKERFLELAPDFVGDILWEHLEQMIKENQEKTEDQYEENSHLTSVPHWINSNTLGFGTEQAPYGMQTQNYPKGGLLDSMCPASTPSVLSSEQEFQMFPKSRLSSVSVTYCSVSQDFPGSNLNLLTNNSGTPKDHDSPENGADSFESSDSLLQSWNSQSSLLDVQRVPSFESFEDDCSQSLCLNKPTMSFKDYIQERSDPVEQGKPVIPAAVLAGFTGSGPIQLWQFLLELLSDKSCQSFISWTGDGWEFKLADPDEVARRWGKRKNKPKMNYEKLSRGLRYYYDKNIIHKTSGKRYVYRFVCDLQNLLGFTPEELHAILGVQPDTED
In short, it runs like this:
as §1

Another test addresses T4, SPDEF (Homo sapiens, UniProt O95238 1-335).
T4 sequence: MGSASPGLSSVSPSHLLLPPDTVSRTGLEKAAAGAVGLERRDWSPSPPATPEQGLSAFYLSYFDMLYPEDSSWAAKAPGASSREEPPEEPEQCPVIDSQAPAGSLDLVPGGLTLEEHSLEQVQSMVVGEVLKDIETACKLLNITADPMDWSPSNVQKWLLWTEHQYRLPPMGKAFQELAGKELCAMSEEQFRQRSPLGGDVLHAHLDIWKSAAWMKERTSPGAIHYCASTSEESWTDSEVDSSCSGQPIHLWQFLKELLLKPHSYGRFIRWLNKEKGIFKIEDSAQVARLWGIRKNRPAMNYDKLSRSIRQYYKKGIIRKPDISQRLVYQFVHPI
In short, it runs like this:
as §1

In another test the target is T5, ETV7 (Homo sapiens, UniProt Q9Y603 1-341).
T5 sequence: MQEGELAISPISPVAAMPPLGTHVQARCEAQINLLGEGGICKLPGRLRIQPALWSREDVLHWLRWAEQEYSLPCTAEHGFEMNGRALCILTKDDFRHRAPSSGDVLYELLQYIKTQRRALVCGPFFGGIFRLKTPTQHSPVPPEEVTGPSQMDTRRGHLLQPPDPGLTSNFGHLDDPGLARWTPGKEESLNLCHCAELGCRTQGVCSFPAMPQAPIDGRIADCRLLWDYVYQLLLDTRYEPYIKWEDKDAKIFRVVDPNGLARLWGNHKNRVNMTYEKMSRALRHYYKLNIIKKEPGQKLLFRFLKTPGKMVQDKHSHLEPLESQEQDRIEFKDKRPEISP
In short, it runs like this:
as §1

A further test has as its target T6, ELF5 (Homo sapiens, UniProt Q9UKW6-2 1-255).
T6 sequence: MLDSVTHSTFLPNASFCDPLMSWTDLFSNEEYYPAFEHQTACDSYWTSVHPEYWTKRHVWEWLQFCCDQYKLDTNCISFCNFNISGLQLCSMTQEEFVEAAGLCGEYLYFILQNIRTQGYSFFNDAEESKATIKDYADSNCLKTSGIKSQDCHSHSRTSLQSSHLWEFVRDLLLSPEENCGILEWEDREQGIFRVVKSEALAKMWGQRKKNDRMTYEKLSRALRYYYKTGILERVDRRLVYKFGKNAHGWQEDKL
The method, boiled down: as §1

The next test addresses T7, ETV3 (Homo sapiens, UniProt P41162-2 1-143).
T7 sequence: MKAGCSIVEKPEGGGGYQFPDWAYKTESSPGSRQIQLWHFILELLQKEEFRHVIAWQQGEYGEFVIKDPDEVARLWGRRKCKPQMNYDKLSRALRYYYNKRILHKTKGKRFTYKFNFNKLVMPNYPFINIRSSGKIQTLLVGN
In short, it runs like this:
as §1

Another test addresses ETV6 (Homo sapiens, UniProt P41212 1-452). The method, boiled down: as §1

Sequence of ETV6 (P41212 whole entry): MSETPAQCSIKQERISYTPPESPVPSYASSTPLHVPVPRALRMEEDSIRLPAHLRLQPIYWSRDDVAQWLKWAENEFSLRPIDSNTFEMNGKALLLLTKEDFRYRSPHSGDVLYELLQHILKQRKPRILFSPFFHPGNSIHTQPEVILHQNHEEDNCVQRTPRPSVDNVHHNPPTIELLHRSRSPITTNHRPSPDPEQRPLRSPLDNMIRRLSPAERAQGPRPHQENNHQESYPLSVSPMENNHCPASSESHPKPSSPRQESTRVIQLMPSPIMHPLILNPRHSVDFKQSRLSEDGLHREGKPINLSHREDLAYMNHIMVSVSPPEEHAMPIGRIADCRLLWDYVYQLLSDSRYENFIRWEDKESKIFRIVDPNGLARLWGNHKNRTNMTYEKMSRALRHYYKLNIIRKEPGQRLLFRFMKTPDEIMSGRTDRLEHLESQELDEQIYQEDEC

Consider GTTATG, for which the binding signal is 1.05 fold enrichment (6-mer frequency, TF over GST control) in the test with ERF; 1.11 fold enrichment (6-mer frequency, TF over GST control) with ETV3L; 1.1 fold enrichment (6-mer frequency, TF over GST control) with ETS2; 1.12 fold enrichment (6-mer frequency, TF over GST control) with SPDEF; 1.12 fold enrichment (6-mer frequency, TF over GST control) with ETV7; 1.06 fold enrichment (6-mer frequency, TF over GST control) with ELF5. Also, the binding signal with ETV3 is 1.14 fold enrichment (6-mer frequency, TF over GST control); in the test with ETV6 it was 1.21 fold enrichment (6-mer frequency, TF over GST control).

As for CACTTC, the binding signal was 3.07 fold enrichment (6-mer frequency, TF over GST control) with ERF; 3.63 fold enrichment (6-mer frequency, TF over GST control) with ETV3L; 3.66 fold enrichment (6-mer frequency, TF over GST control) with ETS2; 3.55 fold enrichment (6-mer frequency, TF over GST control) with SPDEF; 3.64 fold enrichment (6-mer frequency, TF over GST control) in the test with ETV7; 4.43 fold enrichment (6-mer frequency, TF over GST control) with ELF5. Also, the binding signal was 3.65 fold enrichment (6-mer frequency, TF over GST control) with ETV3 and 4.24 fold enrichment (6-mer frequency, TF over GST control) in the test with ETV6.

As for ACCTAT, the binding signal in the test with ERF is 1.26 fold enrichment (6-mer frequency, TF over GST control); with ETV3L it was 1.16 fold enrichment (6-mer frequency, TF over GST control); with ETS2, 1.2 fold enrichment (6-mer frequency, TF over GST control); with SPDEF it was 1.25 fold enrichment (6-mer frequency, TF over GST control); with ETV7 it was 1.25 fold enrichment (6-mer frequency, TF over GST control); with ELF5, 1.11 fold enrichment (6-mer frequency, TF over GST control). Also, the binding signal with ETV3 was 1.17 fold enrichment (6-mer frequency, TF over GST control); with ETV6, 1.16 fold enrichment (6-mer frequency, TF over GST control).

Take CGATAG: the binding signal with ERF was 1.17 fold enrichment (6-mer frequency, TF over GST control); in the test with ETV3L, 1.07 fold enrichment (6-mer frequency, TF over GST control); with ETS2, 1.07 fold enrichment (6-mer frequency, TF over GST control); with SPDEF, 1.03 fold enrichment (6-mer frequency, TF over GST control); in the test with ETV7, 1.15 fold enrichment (6-mer frequency, TF over GST control); with ELF5, 1.02 fold enrichment (6-mer frequency, TF over GST control). Further, the binding signal is 1.17 fold enrichment (6-mer frequency, TF over GST control) in the test with ETV3 and 1.11 fold enrichment (6-mer frequency, TF over GST control) with ETV6.

With TGCGCA, the binding signal with ERF is 1.11 fold enrichment (6-mer frequency, TF over GST control); in the test with ETV3L, 1.11 fold enrichment (6-mer frequency, TF over GST control); with ETS2, 1.18 fold enrichment (6-mer frequency, TF over GST control); in the test with SPDEF, 1.02 fold enrichment (6-mer frequency, TF over GST control); with ETV7 it was 1.03 fold enrichment (6-mer frequency, TF over GST control); with ELF5 it was 1.06 fold enrichment (6-mer frequency, TF over GST control). For the same sequence, the binding signal in the test with ETV3 is 1.14 fold enrichment (6-mer frequency, TF over GST control); with ETV6 it was 1.07 fold enrichment (6-mer frequency, TF over GST control).

For TTCGCA, the binding signal is 1.46 fold enrichment (6-mer frequency, TF over GST control) with ERF; 1.32 fold enrichment (6-mer frequency, TF over GST control) with ETV3L; 1.18 fold enrichment (6-mer frequency, TF over GST control) in the test with ETS2; 1.31 fold enrichment (6-mer frequency, TF over GST control) with SPDEF; 1.26 fold enrichment (6-mer frequency, TF over GST control) with ETV7; 1.27 fold enrichment (6-mer frequency, TF over GST control) in the test with ELF5. In addition, the binding signal is 1.34 fold enrichment (6-mer frequency, TF over GST control) with ETV3 and 1.22 fold enrichment (6-mer frequency, TF over GST control) with ETV6.
